Assay [1] has as its target human Peripheral-type Benzodiazepine Receptor (PBR), TSPO (gene 706) (UniProt P30536). As to the kind of experiment: NVS_MP_hPBR: NovaScreen (NVS) Membrane Protein Assay for human Peripheral-type Benzodiazepine Receptor (PBR) (AID 2283331).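 Note: hits reduce radioligand binding relative to DMSO baseline.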 The gist of the method:
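Using human colon-derived membranes, this one-endpoint binding test reads radioligand loss by scintillation after 1 h. Screening started at 25 uM in duplicate, with positive and negative controls on every plate, and actives moved to dose series.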

The target in assay [2] is rat Peripheral-type Benzodiazepine Receptor (PBR), Tspo (gene 24230) (UniProt P16257). Briefly: NVS_MP_rPBR: NovaScreen (NVS) Membrane Protein Assay for rat Peripheral-type Benzodiazepine Receptor (PBR) (AID 2283335). A digest of the protocol:
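Single-concentration duplicate screening at 25 uM preceded concentration-series retesting of actives. Binding of a specific radioligand to rat kidney membrane PBR was read by filtration radiodetection after 1 h, with plate-wise positive and negative controls.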

Assay [3] concerns the target bovine Estrogen Receptor (ER), ESR1 (gene 407238) (UniProt P49884). Briefly: NVS_NR_bER: NovaScreen (NVS) Nuclear Receptor Binding Assay for bovine Estrogen Receptor (ER) (AID 2283345).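 Note: actives lower the bound radioligand count which means they displace the ER ligand.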 The gist of the method: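 Cell-free radioligand binding with bovine uterine membrane extracts, read 18 hours after dosing by scintillation counting. Loss of signal versus DMSO baseline indicates displacement. Primary screen run in duplicate at 25 uM, actives followed in concentration series.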

The target of assay [4] is chimpanzee Androgen Receptor (AR), AR (gene 747460) (UniProt O97775). As to the kind of experiment: NVS_NR_cAR: NovaScreen (NVS) Nuclear Receptor Binding Assay for chimpanzee Androgen Receptor (AR) (AID 2283346).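 Note: radioligand displacement from AR measured by scintillation counting in a cell-free assay.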 The gist of the method:
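Cell-free radioligand displacement using receptor protein extracted from Sf9/Sf21 cells; bound radioligand measured by scintillation counting 72 hours after chemical dosing. Loss of signal versus DMSO baseline indicates binding; primary screen single-concentration in duplicate at 25 uM, actives followed in concentration series.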

Assay [5] deals with Estrogen receptor (Homo sapiens) (UniProt P03372). As to the kind of experiment: NVS_NR_hER: NovaScreen (NVS) Nuclear Receptor Binding Assay for human Estrogen Receptor (ER) (AID 2283348). A digest of the protocol: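 Radiodetection of ligand displacement in a lysate-based, cell-free format using MCF7 extracts, read at 18 hours. Duplicate 25 uM primary testing, then concentration series for actives.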
Estrogen receptor (Homo sapiens), sequence (P03372 whole entry, looked up): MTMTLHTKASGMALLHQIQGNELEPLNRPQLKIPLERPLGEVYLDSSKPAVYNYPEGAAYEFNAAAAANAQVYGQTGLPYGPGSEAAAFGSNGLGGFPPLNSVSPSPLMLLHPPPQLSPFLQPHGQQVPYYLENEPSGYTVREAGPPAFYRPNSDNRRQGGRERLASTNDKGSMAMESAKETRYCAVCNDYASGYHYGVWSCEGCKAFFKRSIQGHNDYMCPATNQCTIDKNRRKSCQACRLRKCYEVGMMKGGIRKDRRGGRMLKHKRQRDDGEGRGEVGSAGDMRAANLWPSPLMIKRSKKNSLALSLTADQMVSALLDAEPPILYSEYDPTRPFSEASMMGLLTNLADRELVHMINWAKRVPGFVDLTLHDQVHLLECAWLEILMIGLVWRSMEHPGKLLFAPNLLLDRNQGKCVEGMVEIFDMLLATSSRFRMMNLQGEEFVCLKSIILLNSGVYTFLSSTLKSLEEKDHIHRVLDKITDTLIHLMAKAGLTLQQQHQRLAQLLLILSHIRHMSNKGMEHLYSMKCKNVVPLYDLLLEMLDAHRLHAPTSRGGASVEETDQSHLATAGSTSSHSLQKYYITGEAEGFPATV

The target is the same in assay [6]. Briefly: OT_ER_ERaERa_1440: Odyssey Thera (OT) 24-hour HEK293T Protein-Complementation Assay for Estrogen Receptor-alpha/-alpha Homodimer (AID 2283349).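 Note: hits raise fluorescence above DMSO for agonists and antagonists alike.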 The gist of the method: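 Stably transfected HEK293T; ERα LBD homodimer PCA. 24 h dosing, fluorescence intensity read, gain-of-signal vs DMSO.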
Assay [7] has the same target. Briefly: OT_ER_ERaERa_0480: Odyssey Thera (OT) 8-hour HEK293T Protein-Complementation Assay for Estrogen Receptor-alpha/-alpha Homodimer (AID 2283351).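 Note: rise in fluorescence from reassembled reporter fragments on ERα LBD homodimer in nucleus or whole cell.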 The gist of the method:
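Measures ERα LBD (aa 310-547) homodimer complementation in stably transfected HEK293T at 8 h post-dose, with fluorescence intensity quantified on a laser scanning cytometer relative to DMSO controls.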

The target in assay [8] is rat Thyrotropin Releasing Hormone Receptor (TRH), Trhr (gene 25570) (UniProt Q01717). Briefly: NVS_GPCR_rTRH: NovaScreen (NVS) G Protein-Coupled Receptor Assay for rat Thyrotropin Releasing Hormone Receptor (TRH) (AID 2283329).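 Note: hit means lower bound tracer signal versus DMSO baseline.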 A digest of the protocol:
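Rat forebrain membranes; radioligand displacement at TRH receptor by filter-based scintillation counting, read 4 h after dosing. Duplicate single-point screen at 25 uM, actives rerun in concentration series; loss of signal relative to DMSO.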

For assay [9], the target named is Sodium channel protein type 1 subunit alpha (Rattus norvegicus) (UniProt P04774). As to the kind of experiment: NVS_IC_rNaCh_site2: NovaScreen (NVS) Ion Channel Assay for rat Sodium Channel, Site 2 (NaCh) (AID 2283322).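 Note: hit means loss of radioligand binding signal relative to DMSO so AC50 marks displacement.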 As to the method:
NVS_IC_rNaCh_site2 is a biochemical, single-readout assay that uses extracted gene-proteins from Rat forebrain membranes in a tissue-based cell-free assay. Measurements were taken 1 hour after chemical dosing in a 48-well plate.NVS_IC_rNaCh_site2 is one of one assay component(s) measured or calculated from the NVS_IC_rNaCh_site2 assay. It is designed to make measurements of radioligand binding, a form of binding reporter, as detected with scintillation counting signals by Filter-based radiodetection technology.Data from the assay component NVS_IC_rNaCh_site2 was analyzed into 1 assay endpoint. This assay endpoint, NVS_IC_rNaCh_site2, was analyzed in the positive analysis fitting direction relative to DMSO as the negative control and baseline of activity. Using a type of binding reporter, loss-of-signal activity can be used to understand changes in the binding as they relate to the gene Scn1a. Furthermore, this assay endpoint can be referred to as a primary readout, because the performed assay has only produced 1 assay endpoint. To generalize the intended target to other relatable targets, this assay endpoint is annotated to the ion channel intended target family, where the subfamily is sodium channel.
Binding assays used specific radioligands (tritiated, iodinated) with non-radioactive competitive displacement ligands in agonist or antagonist protocols (as indicated) and various reference compounds and inhibitors to titrate specific binding to receptors and transporters. Most enzyme assays (CYPs, kinases, phosphatases, proteases, HDACs) used recombinant protein and specific substrates (fluorescence mostly, some colorimetric and radioactive) and inhibitors, followed by a biochemical separation of substrate and product. All assays for the biochemical HTS were initially run in duplicate at a single concentration (10 uM for CYP450 assays and 25 uM for all others). […] Each assay was run with positive and negative controls, and concurrent controls on every plate. […]

Molecules are shown by their SMILES. Values joined by “and” are separate entries in the source; they are usually repeats but may differ in a detail not shown here. Equal entries are not always repeated. Records with an inconclusive call do not appear. A structure can be active in one record and inactive in another. Active and inactive are the calls of the source. Rule for the calls: active = hit-call score of the fitted dose curve at least 0.9, where 1 is the maximum; inconclusive = response in the unintended direction; inactive = score below 0.9.

chimpanzee Androgen Receptor (AR), AR (gene 747460), sequence (O97775 whole entry, looked up): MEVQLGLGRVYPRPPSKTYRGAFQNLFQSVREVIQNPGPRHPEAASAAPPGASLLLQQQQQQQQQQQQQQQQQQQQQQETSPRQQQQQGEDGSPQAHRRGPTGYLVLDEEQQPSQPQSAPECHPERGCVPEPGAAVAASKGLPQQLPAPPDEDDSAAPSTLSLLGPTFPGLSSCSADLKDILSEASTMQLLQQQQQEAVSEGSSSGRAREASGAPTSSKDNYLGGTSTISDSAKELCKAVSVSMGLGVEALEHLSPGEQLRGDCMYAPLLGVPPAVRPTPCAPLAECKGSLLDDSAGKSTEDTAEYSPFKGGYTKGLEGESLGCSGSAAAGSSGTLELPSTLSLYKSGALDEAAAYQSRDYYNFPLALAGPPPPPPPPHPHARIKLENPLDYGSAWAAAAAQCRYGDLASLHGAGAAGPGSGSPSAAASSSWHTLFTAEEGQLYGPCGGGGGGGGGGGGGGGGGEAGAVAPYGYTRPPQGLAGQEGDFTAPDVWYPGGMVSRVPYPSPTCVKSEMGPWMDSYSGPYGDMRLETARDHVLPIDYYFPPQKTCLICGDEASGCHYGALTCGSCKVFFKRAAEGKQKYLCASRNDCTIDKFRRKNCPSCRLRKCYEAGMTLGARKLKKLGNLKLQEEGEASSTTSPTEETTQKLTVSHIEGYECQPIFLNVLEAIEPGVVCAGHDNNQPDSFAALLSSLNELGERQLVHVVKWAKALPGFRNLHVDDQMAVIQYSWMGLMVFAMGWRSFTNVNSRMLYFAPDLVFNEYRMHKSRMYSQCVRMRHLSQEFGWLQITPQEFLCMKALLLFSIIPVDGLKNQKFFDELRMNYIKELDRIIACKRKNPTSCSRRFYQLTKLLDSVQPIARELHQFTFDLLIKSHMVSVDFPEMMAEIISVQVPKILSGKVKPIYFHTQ
human Peripheral-type Benzodiazepine Receptor (PBR), TSPO (gene 706), sequence (P30536 whole entry, looked up): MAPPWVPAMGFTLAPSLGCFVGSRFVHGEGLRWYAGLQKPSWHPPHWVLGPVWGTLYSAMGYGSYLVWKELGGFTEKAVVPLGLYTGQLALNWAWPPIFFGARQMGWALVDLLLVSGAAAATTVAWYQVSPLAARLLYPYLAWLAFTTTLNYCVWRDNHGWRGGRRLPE
rat Peripheral-type Benzodiazepine Receptor (PBR), Tspo (gene 24230), sequence (P16257 whole entry, looked up): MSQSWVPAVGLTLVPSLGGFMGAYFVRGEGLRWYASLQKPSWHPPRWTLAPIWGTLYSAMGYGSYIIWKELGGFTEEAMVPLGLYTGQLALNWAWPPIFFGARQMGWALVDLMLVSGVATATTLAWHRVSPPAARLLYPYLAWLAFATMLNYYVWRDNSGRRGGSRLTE
rat Thyrotropin Releasing Hormone Receptor (TRH), Trhr (gene 25570), sequence (Q01717 whole entry, looked up): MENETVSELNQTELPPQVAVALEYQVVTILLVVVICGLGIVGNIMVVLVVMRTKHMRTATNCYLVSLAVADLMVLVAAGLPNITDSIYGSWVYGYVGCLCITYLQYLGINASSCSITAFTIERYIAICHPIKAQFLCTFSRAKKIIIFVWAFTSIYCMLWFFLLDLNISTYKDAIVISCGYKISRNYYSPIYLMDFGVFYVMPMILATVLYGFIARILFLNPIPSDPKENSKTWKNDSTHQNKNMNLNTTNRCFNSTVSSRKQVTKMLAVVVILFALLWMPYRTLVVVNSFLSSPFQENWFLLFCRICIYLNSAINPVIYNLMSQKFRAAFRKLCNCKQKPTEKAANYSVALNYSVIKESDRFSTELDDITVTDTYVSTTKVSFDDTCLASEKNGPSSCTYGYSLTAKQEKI
bovine Estrogen Receptor (ER), ESR1 (gene 407238), sequence (P49884 whole entry, looked up): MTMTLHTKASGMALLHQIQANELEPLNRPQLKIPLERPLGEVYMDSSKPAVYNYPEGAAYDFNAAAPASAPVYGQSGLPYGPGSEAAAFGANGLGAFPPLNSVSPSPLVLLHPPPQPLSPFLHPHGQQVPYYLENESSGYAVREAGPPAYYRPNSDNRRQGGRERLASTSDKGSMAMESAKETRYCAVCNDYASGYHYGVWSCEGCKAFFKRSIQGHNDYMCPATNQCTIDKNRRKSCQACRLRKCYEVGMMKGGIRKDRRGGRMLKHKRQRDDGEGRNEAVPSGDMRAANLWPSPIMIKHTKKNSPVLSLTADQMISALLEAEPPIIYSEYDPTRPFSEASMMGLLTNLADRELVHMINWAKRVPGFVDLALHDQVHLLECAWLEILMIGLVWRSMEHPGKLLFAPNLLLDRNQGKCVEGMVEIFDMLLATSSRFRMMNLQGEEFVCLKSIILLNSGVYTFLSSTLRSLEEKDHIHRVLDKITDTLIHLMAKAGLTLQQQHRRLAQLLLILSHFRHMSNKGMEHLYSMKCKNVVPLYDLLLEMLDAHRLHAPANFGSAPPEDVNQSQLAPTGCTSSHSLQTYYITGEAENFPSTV

The term AC50 denotes the midpoint of the concentration-response curve, whichever way the signal moves. For the compound `CCOc1nc(F)cc2nc(S(=O)(=O)Nc3c(Cl)cccc3C(=O)OC)nn12`, the AC50 in assay [1] is 1.63 µM (active).

Regarding `CCCCC/C=C\C/C=C\CCCCCCCC(=O)OC`, the AC50 in [1] was 8.31 µM (active) and 6.11 µM (active); in [2], 9.68 µM (active) and 8.87 µM (active); in [4] it was 4.2 µM (active) and 11.5 µM (active); in assay [5] it was 6.14 µM (active). For the same compound, the call in [3], in assay [5], in assay [6] and in [7] was inactive.

Regarding `C/C=C\C/C=C/CCCCCCCCOC(C)=O`, the AC50 in assay [1] was 16.3 µM (active); in [2] it was 17.2 µM (active). Moreover, the result in [5] was inactive.

For `Cc1ccc(N/N=c2\c(=O)cc/c(=N/Nc3ccc(S(=O)(=O)O)cc3)c2=O)c(C)c1`, the AC50 is 7.15 µM (active) in [1], 5.26 µM (active) in assay [2] and 25 µM (active) in [4]. The compound was classed as inactive in [6].

In the case of `O=C(Nc1ccccc1SSc1ccccc1NC(=O)c1ccccc1)c1ccccc1`, the concentration at half-maximal activity (AC50) in assay [1] is 6.22 µM (active). In addition, the compound was classed as inactive in [2] and in [5].

With `CCCCCc1ccc(Cl)cc1`, the compound was called inactive in assay [8], in assay [6] and in [7].

Turning to `NC(=O)N=NC(N)=O`, the compound was classed as inactive in [8] and in assay [6].

Regarding `CCCCCCCC/C=C\CCCCCCCC(=O)OCCO`, the compound was classed as inactive in [8] and in [6].

Regarding `c1ccc2c(c1)ccc1cc3c(ccc4ccccc43)cc12`, the compound was called inactive in assay [8], in assay [4], in assay [6] and in assay [7].

Turning to `NC(=O)c1ccccc1O`, the result in assay [8] and in [6] was inactive.

For the compound `CCCCCCCCCCOS(=O)(=O)O`, the call in assay [8] and in [6] was inactive.

On to `CCOC(=O)[C@H](C)O`, for which the result in assay [9] was inactive.

Regarding `CCCCCCCCCCCCCOP(=O)(O)O`, the concentration at half-maximal activity (AC50) in assay [1] was 18.4 µM (active). In addition, the compound was classed as inactive in [3], in assay [5] and in assay [6].

For `CC/C=C\C/C=C\C/C=C\CCCCCCCC(=O)O`, the call in [8], in assay [6] and in assay [7] was inactive. Moreover, the figures for the AC50 in assay [1] and in assay [5] were 11.6 µM (active) and 25 µM (active), respectively.

For the origin of these results see PubChem BioAssay (EPA / NIEHS).
